According to PubChem BioAssay (NCATS):
Records with an inconclusive call do not appear. Entries that show only a call come without a potency. Unmarked numbers belong to inactive results. Calls of active or inactive are those of the source. Calls come from the whole dose curve; as a rule, active = well fitted cell-killing curve with a large enough effect; inconclusive = small, poorly fitted or top-dose-only effect, or effect the other way; inactive = flat fitted curve, though single readings scatter.

tested on: OV90; assay: Primary qHTS to identify gynecologic anti-cancer compounds using libraries of approved drugs and bioactive compounds (AID 1345084); conditions: Gynecologic cancer cell panel viability, ATPlite luminescence, 48 h; series mostly up to 57.5 µM; note: nearly all actives have a fitted effect of over 55% in size
Procedure, shortened: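 Cells, 1,000 per well, were allowed to settle for 16 h at 37 C before compound addition. Five concentrations were tested for 48 h, and viability was read by ATPlite luminescence after 15 min at room temperature.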
Potency is the fitted concentration of half-maximal effect.

Compound	Potency	activity change, negative = cytotoxicity
COc1cc(OC)c2c(=O)[nH]c(-c3cc(C)c(OCCO)c(C)c3)nc2c1	inactive	
COc1ccc(C2=NC(c3ccc(Cl)cc3)C(c3ccc(Cl)cc3)N2C(=O)N2CCNC(=O)C2)c(OC(C)C)c1 (stereo unspecified)	inactive	
CCn1c(=O)c(-c2ccc(-c3cncs3)cc2Cl)cc2cnc(Nc3ccc(N4CCN(C)CC4)cc3)nc21	inactive	
COC(=O)c1ccc2c(c1)[nH]c1ncnc(NCCCN3CCCCC3)c12	inactive	
CN1CCN(c2ccc(Nc3cc(-c4cccc(-n5ccc6cc(C7CC7)cc(F)c6c5=O)c4CO)cn(C)c3=O)nc2)CC1	inactive	
O=c1nc(-c2ccccn2)sc2ccccc12	inactive	
CNc1nc(Nc2ccc(C(=O)N3CCOCC3)cc2OC)nc2[nH]cc(Cl)c12	inactive	
Cn1cc(-c2ccc3c(c2)CCN3C(=O)Cc2cccc(C(F)(F)F)c2)c2c(N)ncnc21	inactive	
C=C1CCC2[C@](C)(CCC[C@@]2(C)C=O)[C@H]1CC/C(C)=C/CO (stereo partly specified)	inactive	
CC1(CO)CC(O)[C@]2(C(=O)O)CCC34CC3(C=CC3[C@]5(C)C(CC[C@]34C)C(C)(CO)[C@@H](O)[C@H](O)[C@@H]5O)C2C1 (stereo partly specified)	inactive	
C/C=C(/C)C(=O)O[C@@H]1C[C@@H](OC(=O)CC(C)C)C2(C)C3C(=O)C=C(C)C2C3C1(C)C (stereo partly specified)	inactive	
O=C(NCCCN1CCOCC1)c1cnn2c(-c3ccccc3)cc(-c3ccccc3)nc12	inactive	
Cc1cc(OCCCS(C)(=O)=O)cc(C)c1-c1cccc(COc2ccc3c(c2)OCC3CC(=O)O)c1 (stereo unspecified)	inactive	
CC1=C(C(=O)OC2CCCCC2)C(c2ccc([N+](=O)[O-])cc2)C2=C(CC(C)(C)CC2=O)N1 (stereo unspecified)	inactive	
CC1(C)CC[C@]2(C(=O)O[C@@H]3O[C@H](CO)[C@@H](O)[C@H](O)[C@H]3O)CC[C@]3(C)C(=CCC4[C@@]5(C)CC[C@H](O[C@@H]6O[C@H](C(=O)O)[C@H](O)[C@H](O)[C@H]6O)C(C)(C)C5CC[C@]43C)[C@@H]2C1 (stereo partly specified)	inactive	
CCN1CCN(Cc2ccc(C(=O)Nc3ccc(C)c(Oc4ccc5c(c4)CC(=O)N5)c3)cc2C(F)(F)F)CC1	inactive	

Compound	Potency	activity change, negative = cytotoxicity
CC(=O)c1c(C)cc2cccc(O)c2c1O[C@@H]1O[C@H](CO)[C@@H](O)[C@H](O)[C@H]1O	inactive	
O=C(Nc1ccc(N(Cc2ccsc2)C(=O)Cn2nnc3ccccc32)cc1)C1CC1	inactive	
COc1ccc(CCc2nc3cc(-c4c(C)noc4C)ccc3n2CC(C)N2CCOCC2)cc1Cl (stereo unspecified)	inactive	
CNc1cccc(CCOc2ccc3c(c2)CN(CC(F)(F)F)C(=O)[C@H](CC(=O)O)C3)n1	inactive	
CC(C)(O)c1ccn2c(-c3ccc(F)c(-c4ccc(F)cc4C#N)c3)cnc2c1F	inactive	
Cc1[nH]c2ccccc2c1CCNCc1ccc(/C=C/C(=O)NO)cc1	1 µM (active)	
C[C@@H]1O[C@@H](O[C@H]2[C@@H]3C=CO[C@@H](O[C@@H]4O[C@H](CO)[C@@H](O)[C@H](O)[C@H]4O)[C@@H]3[C@@]3(CO)O[C@@H]23)[C@H](O)[C@H](OC(=O)/C=C/c2ccccc2)[C@H]1O	inactive	
C=C1C(=O)OC[C@@H]1C/C=C(\C)CC1CC(C)C(=O)O1 (stereo partly specified)	inactive	
COc1ccc(S(=O)(=O)n2cnc3cc(C)c(C)cc32)cc1	inactive	
C[C@@H]1O[C@@H](O[C@H]2CC[C@@]3(C)C(CC[C@]4(C)C3CC=C3[C@@H]5CC(C)(C)CC[C@]5(C(=O)O[C@@H]5O[C@H](CO)[C@@H](O)[C@H](O)[C@H]5O)CC[C@]34C)[C@]2(C)CO)[C@H](O)[C@H](O[C@@H]2O[C@H](CO)[C@@H](O)[C@H](O)[C@H]2O)[C@H]1O (stereo partly specified)		-0.517% [at 11.6 µM]
CCCOc1ccc(S(=O)(=O)N2CCN(CCO)CC2)cc1-c1nc2c(CCC)cn(CC)c2c(=O)[nH]1	inactive	
COc1ccc(CCCN2CCC(COC(c3ccccc3)c3ccccc3)CC2)cc1	inactive	
CCNc1nc(Nc2cc(F)c(C(=O)N3CCOCC3)cc2OC)ncc1C(F)(F)F	inactive	
CC(=O)O[C@@H]1[C@@H](OC(C)=O)[C@H](C)O[C@@H](O[C@H]2[C@@H]3C=CO[C@@H](O[C@@H]4O[C@H](CO)[C@@H](O)[C@H](O)[C@H]4O)[C@@H]3[C@@]3(CO)O[C@@H]23)[C@@H]1OC(=O)/C=C/c1ccccc1	inactive	
OC(c1ccc(-c2ccc(CN3CCN(Cc4ccncc4)CC3)cc2)c(F)c1)(C(F)(F)F)C(F)(F)F	inactive	
